In all, about 110,000 compounds were measured (“z-score”: median about -0.1, highest 2% from about 2 on). The sample as a whole holds a higher share of the highest values than the screen did. Calls of active or inactive are those of the source.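 The calls were made as follows: active = z-score in the third read window above 3 or below -3; inactive = the rest.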
These compounds were tested against Metabotropic glutamate receptor 8 (Rattus norvegicus) (UniProt P70579) (assay: mGluR8 Gi/Go-coupled signaling modulation – cell-based, rat, thallium flux, HTS, primary screen (AID 488969)). Details: HEK293 rat mGluR8, GIRK (G protein-gated inwardly rectifying potassium channel) thallium flux, FluoZin2; at 10 µM; stronger effect = higher value; submaximal glutamate (EC20) added with thallium.
Metabotropic glutamate receptor 8 (Rattus norvegicus), sequence (P70579 whole entry, looked up): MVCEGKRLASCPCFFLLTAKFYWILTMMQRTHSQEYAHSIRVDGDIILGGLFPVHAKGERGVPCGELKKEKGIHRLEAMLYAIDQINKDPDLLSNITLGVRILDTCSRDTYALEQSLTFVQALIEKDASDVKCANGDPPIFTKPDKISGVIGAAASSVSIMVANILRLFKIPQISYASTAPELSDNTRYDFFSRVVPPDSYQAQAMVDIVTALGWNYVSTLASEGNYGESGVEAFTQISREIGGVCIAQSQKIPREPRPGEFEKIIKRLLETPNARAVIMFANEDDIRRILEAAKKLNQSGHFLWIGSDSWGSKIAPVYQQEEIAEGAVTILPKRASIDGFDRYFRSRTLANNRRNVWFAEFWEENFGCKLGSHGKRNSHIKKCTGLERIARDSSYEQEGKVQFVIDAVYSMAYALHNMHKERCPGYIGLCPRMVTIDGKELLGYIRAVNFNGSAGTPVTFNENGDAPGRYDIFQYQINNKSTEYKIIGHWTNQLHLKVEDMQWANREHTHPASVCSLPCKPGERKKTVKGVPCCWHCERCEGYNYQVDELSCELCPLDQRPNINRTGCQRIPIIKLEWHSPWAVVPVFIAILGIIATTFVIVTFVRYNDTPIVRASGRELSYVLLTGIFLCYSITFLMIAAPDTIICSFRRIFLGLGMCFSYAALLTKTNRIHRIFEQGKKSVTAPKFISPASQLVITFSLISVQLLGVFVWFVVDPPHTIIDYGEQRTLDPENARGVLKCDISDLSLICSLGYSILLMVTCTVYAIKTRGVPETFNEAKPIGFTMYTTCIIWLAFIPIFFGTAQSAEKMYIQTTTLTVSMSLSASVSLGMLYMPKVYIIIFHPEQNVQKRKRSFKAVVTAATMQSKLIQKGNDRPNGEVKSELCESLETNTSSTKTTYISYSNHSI

With `Cn1c(SCC(=O)c2cc3ccccc3o2)nnc1-c1ccccc1` the z-score was 4.93 (active).
For `Cc1sc2ncnc(SCc3ccco3)c2c1C`, the z-score was 3.43 (active).
`Cc1sc2nc(C(C)C)nc(SCC(=O)NCc3ccco3)c2c1C` was tested, and the z-score was 17 (active).
In the case of `CCn1c(SCC(=O)NC(=O)NCc2ccco2)nc2sc(C)c(C)c2c1=O`, the z-score is reported as 3.05 (active).
`Cc1sc2nc(C(C)C)nc(SCC(=O)N3c4ccccc4CC3C)c2c1C` (stereo not given) was tested, and the z-score was 10.2 (active).
In the case of `CS(=O)(=O)N(CC(=O)NCc1ccco1)c1ccc(Cl)c(C(F)(F)F)c1`, the z-score is reported as 4.31 (active).
In the case of `COc1ccc(-n2nnnc2SCC(=O)N2CCOCC2)cc1`, the z-score is reported as 3.28 (active).
`O=C(N/N=C/c1ccc([N+](=O)[O-])s1)c1cccc(Br)c1` was tested, and the z-score was 6.96 (active).
`COc1ccc(C(OC(=O)c2cccs2)C(=O)NCC2CCCO2)cc1` (stereo not given) was tested, and the z-score was 8.22 (active).
With `Cc1cccc(N2CCN(C(=O)c3ccc(Cl)c(S(=O)(=O)N4CCc5ccccc5C4)c3)CC2)c1C` the z-score was 3.61 (active).
For `Oc1ccccc1CNc1ccc(Br)cn1`, the z-score was 5.86 (active).
With `Cc1c(C#N)c2ncn(CC#N)c(=O)c2n1-c1ccccc1` the z-score was 3.28 (active).
With `CC(C)(C)c1ccc(OCCON2C(=O)CCC2=O)c(Cl)c1` the z-score was 3.08 (active).

In order of rising z-score:
1. COc1ccc(Nc2ncnc3c2cnn3Cc2ccccc2)cc1  -1.73
2. CCOc1ccc2c(c1)c(C(C)=O)c(C)n2-c1ccccc1  -1.1
3. Cc1sc2nc(SCC(=O)NCc3ccco3)n(C)c(=O)c2c1C  -0.982
4. C=CCn1c(SCC(=O)NCc2ccco2)nc2sc(C)c(C)c2c1=O  -0.948
5. Cc1c(C#N)c2ncn(Cc3ccccn3)c(=O)c2n1-c1ccccc1  -0.89
6. Cc1c(C#N)c2ncn(Cc3ccccc3)c(=O)c2n1-c1ccccc1  -0.85
7. Cc1nn2c(CN(C(=O)COc3ccccc3)c3ccccc3)nnc2c2ccccc12  -0.835
8. CCOc1ccc(C(=O)NCC(=O)OC2CCOC2=O)cc1OCC (stereo not given)  -0.823
9. O=P(c1ccccc1)(c1ccccc1)N(c1ccccc1)c1ccccc1  -0.752
10. O=C(Oc1ccnc2cc(Cl)ccc12)N1CCOCC1  -0.719
11. CS(=O)(=O)NCC(c1cccnc1)N1CCN(c2ccc(F)cc2)CC1 (stereo not given)  -0.636
12. CN=C1SC(CC(=O)Nc2sc(C)c(C)c2C(=O)OC)C(=O)N1C (stereo not given)  -0.51
13. Brc1ccc(NCc2cccc3ccccc23)nc1  -0.475
14. Cc1sc2ncnc(NCc3ccco3)c2c1C  -0.47
15. Cc1cccc(NS(=O)(=O)c2cc(C(=O)N3CCc4ccccc4C3)ccc2Cl)c1C  -0.467
16. CCCCN(C)CCNC(=O)Cn1ncc2c(=O)oc3ccc(C)cc3c21  -0.464
17. COc1ccc(N2CCN(C(=O)c3cn(C4CCCC4)c(=O)c4c3c3ccccc3n4C)CC2)cc1  -0.454
18. Cc1ccc(NC(=O)N2CCCN(Cc3ccc(F)cc3)C2)cc1C  -0.435
19. O=C(N/N=C/c1ccc([N+](=O)[O-])s1)c1ccncc1  -0.428
20. COc1ccccc1C(OC(=O)c1cccs1)C(=O)NCC1CCCO1 (stereo not given)  -0.383
21. Clc1ccc2c(NNc3ccccc3Cl)ccnc2c1  -0.353
22. O=C(NNC(=S)NC(=O)c1ccccc1[N+](=O)[O-])c1ccccc1Cl  -0.333
23. CCN=C1SCC(=O)N1c1ccc(OC)cc1  -0.307
24. Cc1sc2nc(SCC(=O)NCc3ccco3)n(Cc3ccccc3)c(=O)c2c1C  -0.304
25. O=C(N/N=C/c1ccc([N+](=O)[O-])s1)c1ccccc1Br  -0.301
26. Cc1sc2nc(C3CC3)nc(SCC(=O)N3c4ccccc4CC3C)c2c1C (stereo not given)  -0.291
27. O=C(CCC1COc2ccccc2O1)Nc1ccc(Cl)cn1 (stereo not given)  -0.27
28. O=C(Nc1ccc(N2CCCC2)c(S(=O)(=O)Nc2cccc(C(F)(F)F)c2)c1)c1cccs1  -0.233
29. COCCN(Cc1ccccc1)C(=S)Nc1ccc(OC(F)F)cc1  -0.227
30. COc1nc(NCc2ccco2)nc(NC2CCCCC2)n1  -0.224
31. Cc1ccc(N(C(=O)CS(=O)CC(=O)Nc2ccc(F)cc2)C(C(=O)NC2CCCCC2)c2ccco2)cc1 (stereo not given)  -0.219
32. O=C(Nc1ccc(Cl)cc1)N1CCCN(Cc2ccccc2F)C1  -0.218
33. Cc1ccc(NC(=O)c2nccnc2C(=O)O)cc1C  -0.208
34. COc1ccc(OC)c(NC(=S)NCCC(c2ccccc2)c2ccccc2)c1  -0.202
35. Cc1cccc(NC(=O)c2cc(NC(=O)c3ccccc3)ccc2N2CCCCC2)c1  -0.201
36. COc1ccc(NC(=O)CCC(=O)N/N=C/c2ccc([N+](=O)[O-])s2)cc1  -0.189
37. Nn1c(Cc2cccc3ccccc23)nnc1SCCOc1ccc(Br)cc1  -0.185
38. COc1ccc(Nc2ncnc3c2cnn3Cc2ccccc2)cc1OC  -0.181
39. O=C1CCCC(=O)C1=C1SCCCS1  -0.18
40. Cc1ccc(C(=O)N/N=C/c2ccc([N+](=O)[O-])s2)cc1  -0.176
41. CCOc1ccccc1NC(=O)CN(C)S(=O)(=O)c1cccc2nsnc12  -0.173
42. Cc1ccc2oc(=O)c(/C=C(\O)c3sc(C)nc3C)nc2c1  -0.168
43. COc1ccc(-c2cc(-c3ccccc3)c(C#N)c(SCC(=O)Nc3ncc(C)s3)n2)cc1  -0.161
44. O=C(N/N=C\c1ccc([N+](=O)[O-])s1)c1cncc(Br)c1  -0.156
45. CC(=O)c1ccc(N2CCN(C(=S)Nc3cccc(Cl)c3)CC2)cc1  -0.152
46. CN1C(=O)c2ccc(NC(=O)c3ccc(N4CCCCC4)c([N+](=O)[O-])c3)cc2C1=O  -0.139
47. Cc1csc(NC(=O)Cc2c[nH]c3ccccc23)n1  -0.137
48. CCOc1ccc(-n2nnnc2SCC(=O)N2CCOCC2)cc1  -0.126
49. CCn1c(SCC(=O)Nc2ccc(C(=O)OC)cc2)nc2cccnc21  -0.121
50. CCSc1ncnc2sc(C)c(C)c12  -0.112
51. CCOCC(=O)Nc1nc(-c2ccccc2)c(CC)s1  -0.107
52. O=[N+]([O-])c1ccc(NC(=S)N2CCN(c3ccc(F)cc3)CC2)cc1  -0.0841
53. COc1ccc(N(CC(=O)NCc2ccco2)S(C)(=O)=O)cc1Cl  -0.0738
54. O=C(c1ccc(Cl)c(S(=O)(=O)N2CCc3ccccc3C2)c1)N1CCN(c2ccccc2)CC1  -0.0565
55. CC(=O)Nc1ccc(C(=O)N2CCCC2)cc1  -0.0468
56. O=C(CSc1nc2ccccc2s1)NNC(=O)Nc1ccc(Cl)c(Cl)c1  -0.0417
57. O=c1c2ccccc2nc(N/N=C/c2ccc(O)cc2)n1O  -0.0395
58. Cc1nc(SCC(=O)NCc2ccco2)c2c(C)c(C)sc2n1  -0.0392
59. Cc1ccc(OCCCCn2cnc3ccccc32)c(C)c1  -0.0373
60. CCOCCCNc1nc2ccccc2[nH]1  -0.0367
61. Cc1cc(/N=C/N(C)C)on1  -0.0351
62. O=C(OC(C(=O)NCC1CCCO1)c1ccc(F)cc1)c1cccs1 (stereo not given)  -0.0339
63. COc1ccc(S(=O)(=O)N(CCc2ccccc2)CC(=O)N/N=C/c2ccc3c(c2)OCO3)cc1  -0.0021
64. O=C(Nc1ccc(Cl)c(Cl)c1)Nc1cc(S(=O)(=O)N2CCOCC2)ccc1N1CCCC1  0.00467
65. CC(CN(C)Cc1ccccc1)OC(=O)c1ccccc1F (stereo not given)  0.00558
66. CCc1nc(SCC(=O)N2c3ccccc3CC2C)c2c(C)c(C)sc2n1 (stereo not given)  0.0133
67. CCc1ccc(C(=O)N2CCCC2)s1  0.0133
68. CCOC(=O)Cc1csc(NC(=O)CSc2nc3sc(C(=O)O)c(C)c3c(=O)[nH]2)n1  0.0555
69. COc1ccc(Cl)cc1NC(=O)CS(=O)(=O)c1cccc2nsnc12  0.107
70. COc1cc(C)ccc1OCCCON1C(=O)CCC1=O  0.122
71. COc1cc(OC)cc(-n2nnnc2SCC(=O)N2CCCC2)c1  0.154
72. O=C(O)COCCN1CCN(C(c2ccccc2)c2ccc(Cl)cc2)CC1 (stereo not given)  0.16
73. Oc1ccc(CN2CCc3ccccc3C2)c2cccnc12  0.165
74. CS(=O)(=O)N(CC(=O)NCc1ccco1)c1cc(C(F)(F)F)ccc1Cl  0.181
75. Cc1ccc(/C=C2/NC(=O)N(c3ccccc3)C2=O)o1  0.187
76. CC1CCN(S(=O)(=O)c2ccc(NC(=O)CN3CCN(C)CC3)cc2)CC1  0.193
77. CC(C)C(=O)Nc1ccc(C(=O)N2CCN(C(=O)c3ccco3)CC2)cc1  0.196
78. OCCN1CCN(Cc2cc(Cl)c3cccnc3c2O)CC1  0.225
79. Oc1ccc(Cl)cc1CNc1ccc(Br)cn1  0.33
80. Cc1ccc(C)c(OCC(=O)NCCN(C)C)c1  0.356
81. CCn1c(=O)n(CC)c2cc(S(N)(=O)=O)c(C)cc21  0.381
82. Cc1sc2nc(C3CC3)nc(SCC(=O)NCc3ccco3)c2c1C  0.399
83. O=C1CCC(=O)N1OCCCOc1ccc(Br)cc1Cl  0.401
84. Cn1c(SCC(N)=O)nnc1-c1ccccc1  0.403
85. CC(=NCCCN(C)C)C1=C(O)c2ccccc2C1=O  0.45
86. CC(C)(C)C1CCc2c(sc(NC(=O)c3ccco3)c2C(N)=O)C1 (stereo not given)  0.458
87. O=C(Cc1ccccc1)N/N=C/c1ccc([N+](=O)[O-])s1  0.543
88. CCOC(=O)c1c(C)n(C)c2ccc(OCC(O)CN(CC)CC)cc12 (stereo not given)  0.554
89. Cn1ccnc1SCC(=O)c1cc2ccccc2o1  0.608
90. O=C(CSc1ncnc2sc3c(c12)CCCCC3)NCc1ccco1  1.08
91. CC12CNCC(C)(CN(C(c3ccccc3)c3ccccc3)C1)C2  1.25
92. COc1ccccc1NC(=O)CS(=O)(=O)c1cccc2nsnc12  1.99
93. CCOc1ccc(NC(=O)CCC(=O)N/N=C/c2ccc([N+](=O)[O-])s2)cc1  2.1
94. CC(C)C(=O)Nc1ccc(C(=O)N2CCCCCC2)cc1  2.15
95. Clc1ccc(C(c2ccccc2)N2CCNCC2)cc1 (stereo not given)  2.16
96. CCN(CC)CC(O)COc1ccc2c(c1)c(C(C)=O)c(C)n2-c1ccccc1 (stereo not given)  2.25
97. CCOc1ccc(Nc2ncnc3c2cnn3Cc2ccccc2)cc1  2.26
98. Clc1ccc2c(N3CCCC3)ccnc2c1  2.36
99. O=C(Nc1ccc(Cl)cc1)N1CCCN(Cc2ccc(F)cc2)C1  2.53
100. Cc1sc2ncnc(SCC(=O)NC(=O)NCc3ccco3)c2c1C  2.66
101. Oc1c(CN2CCc3ccccc3C2)cc(Cl)c2cccnc12  2.72
102. Cc1ccccc1C(=O)N/N=C/c1ccc([N+](=O)[O-])s1  2.95

— PubChem BioAssay AID488969 (Vanderbilt High Throughput Screening Facility, 2010)
